# Values without a mark were called inactive.
# Tests used:
# Experiment in all cases: log2 ratio of Biotin-Ahx-Ub-VS probe labelling (fragment/DMSO); higher = less target engagement (more negative = stronger competition), active = hit call of the paper (q ≤ 0.05, log2 ratio ≤ -1)
# Conditions in all cases: compound concentration: 200 uM; treatment time: 3 h
# USP19 = target: T1, USP19 (UniProt O94966)
# T1 sequence (whole entry): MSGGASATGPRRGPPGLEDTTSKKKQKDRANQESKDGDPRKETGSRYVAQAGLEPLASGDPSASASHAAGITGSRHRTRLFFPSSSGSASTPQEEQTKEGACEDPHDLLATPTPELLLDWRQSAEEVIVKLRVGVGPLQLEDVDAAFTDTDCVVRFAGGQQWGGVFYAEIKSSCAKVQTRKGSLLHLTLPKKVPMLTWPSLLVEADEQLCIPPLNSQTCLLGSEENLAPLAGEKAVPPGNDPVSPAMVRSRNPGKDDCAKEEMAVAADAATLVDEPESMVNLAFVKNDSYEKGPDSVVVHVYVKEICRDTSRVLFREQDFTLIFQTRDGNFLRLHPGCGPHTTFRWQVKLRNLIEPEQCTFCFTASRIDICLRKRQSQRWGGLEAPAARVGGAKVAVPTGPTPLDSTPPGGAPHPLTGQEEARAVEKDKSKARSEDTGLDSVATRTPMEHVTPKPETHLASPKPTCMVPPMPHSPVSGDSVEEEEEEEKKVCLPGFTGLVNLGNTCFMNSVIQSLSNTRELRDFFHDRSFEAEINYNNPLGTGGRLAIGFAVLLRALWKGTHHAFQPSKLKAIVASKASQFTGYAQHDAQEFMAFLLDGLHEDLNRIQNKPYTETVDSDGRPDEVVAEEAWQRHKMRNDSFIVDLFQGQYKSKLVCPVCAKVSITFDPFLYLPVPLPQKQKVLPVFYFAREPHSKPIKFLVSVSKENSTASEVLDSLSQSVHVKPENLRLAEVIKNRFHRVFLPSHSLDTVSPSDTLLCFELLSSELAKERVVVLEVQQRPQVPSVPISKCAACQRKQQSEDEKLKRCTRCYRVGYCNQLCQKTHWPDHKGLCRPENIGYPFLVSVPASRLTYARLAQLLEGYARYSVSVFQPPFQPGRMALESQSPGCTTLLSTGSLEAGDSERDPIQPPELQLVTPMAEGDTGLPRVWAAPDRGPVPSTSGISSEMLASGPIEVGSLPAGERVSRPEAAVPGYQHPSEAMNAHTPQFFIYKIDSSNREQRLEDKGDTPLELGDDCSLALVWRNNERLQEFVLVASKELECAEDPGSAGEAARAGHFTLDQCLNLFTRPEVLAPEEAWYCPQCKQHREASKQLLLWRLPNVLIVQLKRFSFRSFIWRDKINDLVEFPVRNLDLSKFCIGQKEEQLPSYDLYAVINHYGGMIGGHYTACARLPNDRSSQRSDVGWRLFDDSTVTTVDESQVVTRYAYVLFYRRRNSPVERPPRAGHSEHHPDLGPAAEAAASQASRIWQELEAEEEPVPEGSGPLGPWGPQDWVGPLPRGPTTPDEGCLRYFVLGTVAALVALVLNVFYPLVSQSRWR
# In short: (§1)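 HEK293T lysate, 495 µg per sample in Tris/CHAPS/IGEPAL buffer with protease inhibitors, was treated in triplicate with fragment at 200 µM or vehicle for 3 h and then with Biotin-Ahx-Ub-VS at 0.5 µM final for 1 h. Labelled DUBs were NeutrAvidin-enriched, digested with LysC and trypsin, and run by diaPASEF LC-MS/MS. Spectronaut label-free quantities were global-median-normalised, and values are average log2 fragment/vehicle ratios by unpaired t-test on proteins with ≥2 unique peptides.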
# USP22 = target: T2, USP22 (UniProt Q9UPT9)
# T2 sequence (whole entry): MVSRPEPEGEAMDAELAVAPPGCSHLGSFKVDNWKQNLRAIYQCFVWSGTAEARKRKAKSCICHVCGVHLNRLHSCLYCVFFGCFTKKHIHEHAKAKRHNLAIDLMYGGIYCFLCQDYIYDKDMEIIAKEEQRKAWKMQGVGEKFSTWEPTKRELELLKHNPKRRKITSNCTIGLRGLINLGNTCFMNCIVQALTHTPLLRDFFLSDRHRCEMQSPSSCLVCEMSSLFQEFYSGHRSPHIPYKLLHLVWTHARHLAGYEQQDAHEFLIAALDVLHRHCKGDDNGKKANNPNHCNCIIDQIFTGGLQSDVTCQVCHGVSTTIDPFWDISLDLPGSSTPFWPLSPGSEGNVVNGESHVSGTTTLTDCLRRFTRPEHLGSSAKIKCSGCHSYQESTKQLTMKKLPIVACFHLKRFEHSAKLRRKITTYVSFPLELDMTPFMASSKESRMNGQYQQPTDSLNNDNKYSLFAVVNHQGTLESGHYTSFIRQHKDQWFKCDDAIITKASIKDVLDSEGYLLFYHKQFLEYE
# In short: as §1
# USP24 = USP24 (UniProt Q9UPU5)
# USP24, sequence (Q9UPU5 whole entry): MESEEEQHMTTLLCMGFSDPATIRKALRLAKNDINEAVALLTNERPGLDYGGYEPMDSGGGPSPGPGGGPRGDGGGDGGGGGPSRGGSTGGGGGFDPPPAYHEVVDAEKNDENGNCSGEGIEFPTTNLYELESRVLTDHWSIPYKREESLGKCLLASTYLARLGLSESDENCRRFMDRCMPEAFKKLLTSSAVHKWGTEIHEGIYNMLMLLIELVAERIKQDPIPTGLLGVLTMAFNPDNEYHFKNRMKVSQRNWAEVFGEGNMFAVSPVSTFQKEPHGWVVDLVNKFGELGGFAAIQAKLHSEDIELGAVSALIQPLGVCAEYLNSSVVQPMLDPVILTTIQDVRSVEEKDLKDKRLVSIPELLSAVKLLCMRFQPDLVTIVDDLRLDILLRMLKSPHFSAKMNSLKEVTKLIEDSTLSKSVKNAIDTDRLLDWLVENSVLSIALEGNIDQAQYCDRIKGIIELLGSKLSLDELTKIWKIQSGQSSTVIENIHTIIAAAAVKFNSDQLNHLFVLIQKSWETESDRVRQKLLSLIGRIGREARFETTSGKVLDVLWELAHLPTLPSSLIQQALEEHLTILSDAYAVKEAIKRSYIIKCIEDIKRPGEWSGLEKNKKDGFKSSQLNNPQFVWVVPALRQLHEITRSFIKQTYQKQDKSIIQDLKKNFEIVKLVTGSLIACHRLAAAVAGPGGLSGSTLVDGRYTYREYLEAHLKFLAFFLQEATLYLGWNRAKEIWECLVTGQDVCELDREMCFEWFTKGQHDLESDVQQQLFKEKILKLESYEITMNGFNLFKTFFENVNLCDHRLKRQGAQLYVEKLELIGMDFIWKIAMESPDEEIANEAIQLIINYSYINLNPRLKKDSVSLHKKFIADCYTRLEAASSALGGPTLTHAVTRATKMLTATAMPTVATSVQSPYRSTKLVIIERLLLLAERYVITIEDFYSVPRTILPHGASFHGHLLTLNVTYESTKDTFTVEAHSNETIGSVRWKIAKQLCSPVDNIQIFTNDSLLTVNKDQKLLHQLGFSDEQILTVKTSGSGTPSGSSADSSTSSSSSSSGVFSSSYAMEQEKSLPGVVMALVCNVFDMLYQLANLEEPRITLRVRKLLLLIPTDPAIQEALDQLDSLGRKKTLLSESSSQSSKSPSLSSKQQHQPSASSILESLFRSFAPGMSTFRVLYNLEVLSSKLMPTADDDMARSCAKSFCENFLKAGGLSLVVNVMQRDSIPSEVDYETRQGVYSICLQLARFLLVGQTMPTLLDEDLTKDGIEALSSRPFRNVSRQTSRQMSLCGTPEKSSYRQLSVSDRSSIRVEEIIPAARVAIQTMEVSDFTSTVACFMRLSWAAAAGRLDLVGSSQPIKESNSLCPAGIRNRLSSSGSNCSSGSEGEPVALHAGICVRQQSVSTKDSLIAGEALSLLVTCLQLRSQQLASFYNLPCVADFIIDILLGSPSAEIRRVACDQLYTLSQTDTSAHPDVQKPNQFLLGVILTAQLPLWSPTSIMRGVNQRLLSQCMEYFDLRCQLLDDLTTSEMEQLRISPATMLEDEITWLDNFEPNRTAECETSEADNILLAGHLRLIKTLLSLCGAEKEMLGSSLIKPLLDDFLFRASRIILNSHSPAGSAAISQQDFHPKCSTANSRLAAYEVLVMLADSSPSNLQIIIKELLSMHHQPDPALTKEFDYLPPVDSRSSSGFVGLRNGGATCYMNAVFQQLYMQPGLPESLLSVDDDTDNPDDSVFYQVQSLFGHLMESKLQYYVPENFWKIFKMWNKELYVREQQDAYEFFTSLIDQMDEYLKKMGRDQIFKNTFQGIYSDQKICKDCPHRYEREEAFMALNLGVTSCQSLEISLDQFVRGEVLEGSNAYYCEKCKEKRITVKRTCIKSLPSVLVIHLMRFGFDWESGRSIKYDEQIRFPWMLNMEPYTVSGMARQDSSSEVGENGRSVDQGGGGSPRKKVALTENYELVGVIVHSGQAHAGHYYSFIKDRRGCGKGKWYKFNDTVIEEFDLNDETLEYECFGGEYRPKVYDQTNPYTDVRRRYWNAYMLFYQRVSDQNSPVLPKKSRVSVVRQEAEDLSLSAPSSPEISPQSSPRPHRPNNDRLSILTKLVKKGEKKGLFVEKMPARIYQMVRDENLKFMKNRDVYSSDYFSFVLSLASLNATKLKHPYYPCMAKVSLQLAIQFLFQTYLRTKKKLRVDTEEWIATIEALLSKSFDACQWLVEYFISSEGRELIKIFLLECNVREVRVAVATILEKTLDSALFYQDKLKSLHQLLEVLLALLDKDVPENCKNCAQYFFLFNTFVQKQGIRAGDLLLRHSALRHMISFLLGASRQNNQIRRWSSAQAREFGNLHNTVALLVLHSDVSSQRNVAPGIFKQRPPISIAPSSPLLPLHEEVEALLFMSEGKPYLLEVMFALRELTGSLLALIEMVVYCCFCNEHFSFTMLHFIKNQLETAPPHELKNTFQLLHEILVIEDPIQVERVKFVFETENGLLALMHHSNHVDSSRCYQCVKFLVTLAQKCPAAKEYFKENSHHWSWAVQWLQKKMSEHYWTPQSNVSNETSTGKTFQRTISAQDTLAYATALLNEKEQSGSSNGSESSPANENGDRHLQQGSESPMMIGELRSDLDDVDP
# In short: as §1
# USP25 = target: T3, USP25 (UniProt Q9UHP3)
# T3 sequence (whole entry): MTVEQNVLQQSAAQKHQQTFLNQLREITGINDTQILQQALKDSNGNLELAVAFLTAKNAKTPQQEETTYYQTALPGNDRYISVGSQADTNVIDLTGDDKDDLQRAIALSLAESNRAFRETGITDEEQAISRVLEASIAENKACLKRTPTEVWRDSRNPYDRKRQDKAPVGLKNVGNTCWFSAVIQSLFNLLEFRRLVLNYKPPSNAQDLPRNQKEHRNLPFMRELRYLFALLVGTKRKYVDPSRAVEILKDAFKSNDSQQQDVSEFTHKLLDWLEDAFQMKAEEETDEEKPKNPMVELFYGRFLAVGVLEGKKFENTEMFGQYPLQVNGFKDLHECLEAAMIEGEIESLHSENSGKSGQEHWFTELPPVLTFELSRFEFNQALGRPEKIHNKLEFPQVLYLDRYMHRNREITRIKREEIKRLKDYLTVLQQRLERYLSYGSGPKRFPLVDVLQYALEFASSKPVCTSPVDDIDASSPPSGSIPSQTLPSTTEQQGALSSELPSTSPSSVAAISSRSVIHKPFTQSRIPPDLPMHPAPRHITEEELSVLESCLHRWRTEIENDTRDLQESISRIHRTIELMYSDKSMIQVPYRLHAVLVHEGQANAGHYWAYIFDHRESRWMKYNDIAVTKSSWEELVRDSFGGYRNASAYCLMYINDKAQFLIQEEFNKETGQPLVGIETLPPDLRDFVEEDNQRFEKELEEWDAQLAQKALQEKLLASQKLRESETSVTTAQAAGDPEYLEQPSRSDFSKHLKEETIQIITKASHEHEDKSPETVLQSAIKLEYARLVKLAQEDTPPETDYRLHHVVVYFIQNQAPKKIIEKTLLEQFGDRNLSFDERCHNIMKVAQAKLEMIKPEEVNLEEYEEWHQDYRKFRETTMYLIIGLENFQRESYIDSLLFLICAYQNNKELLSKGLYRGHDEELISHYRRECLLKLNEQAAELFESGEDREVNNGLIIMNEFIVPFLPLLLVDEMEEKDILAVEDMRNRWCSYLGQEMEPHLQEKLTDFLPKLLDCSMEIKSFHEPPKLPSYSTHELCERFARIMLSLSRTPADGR
# In short: as §1
# USP28 = target: T4, USP28 (UniProt Q96RU2)
# T4 sequence (whole entry): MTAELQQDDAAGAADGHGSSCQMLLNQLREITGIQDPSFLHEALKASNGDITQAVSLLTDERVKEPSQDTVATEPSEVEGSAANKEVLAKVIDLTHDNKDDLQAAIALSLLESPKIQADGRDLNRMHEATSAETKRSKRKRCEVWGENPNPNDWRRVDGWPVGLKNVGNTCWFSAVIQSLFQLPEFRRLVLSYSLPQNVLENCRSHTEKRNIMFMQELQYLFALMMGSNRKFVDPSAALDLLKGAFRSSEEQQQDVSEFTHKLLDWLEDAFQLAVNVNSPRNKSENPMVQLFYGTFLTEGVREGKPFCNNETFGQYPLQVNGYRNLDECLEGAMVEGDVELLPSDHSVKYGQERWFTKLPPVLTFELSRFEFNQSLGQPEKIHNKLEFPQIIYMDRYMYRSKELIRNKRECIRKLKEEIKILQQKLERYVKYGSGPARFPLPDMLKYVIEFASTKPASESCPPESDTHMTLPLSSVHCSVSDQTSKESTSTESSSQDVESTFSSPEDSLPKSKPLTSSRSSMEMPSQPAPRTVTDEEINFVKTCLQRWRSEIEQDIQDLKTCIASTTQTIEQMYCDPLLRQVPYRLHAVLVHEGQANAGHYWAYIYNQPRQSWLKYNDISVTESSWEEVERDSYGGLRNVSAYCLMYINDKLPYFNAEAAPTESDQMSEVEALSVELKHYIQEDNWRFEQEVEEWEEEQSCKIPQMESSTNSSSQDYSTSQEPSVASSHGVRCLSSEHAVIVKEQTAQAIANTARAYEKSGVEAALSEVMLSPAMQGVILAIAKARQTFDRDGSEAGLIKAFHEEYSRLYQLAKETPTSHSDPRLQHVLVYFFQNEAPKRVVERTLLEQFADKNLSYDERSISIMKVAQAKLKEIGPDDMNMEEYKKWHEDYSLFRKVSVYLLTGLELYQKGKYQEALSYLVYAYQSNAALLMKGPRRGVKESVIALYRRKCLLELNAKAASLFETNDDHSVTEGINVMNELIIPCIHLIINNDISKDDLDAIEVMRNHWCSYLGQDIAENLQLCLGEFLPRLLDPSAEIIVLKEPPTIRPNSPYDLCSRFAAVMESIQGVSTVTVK
# In short: as §1
smiles,measurement,setting,value
COc1cc(Cl)c(C)cc1NC(=O)CCl,log2 ratio of Biotin-Ahx-Ub-VS probe labelling,USP19,-0.357
same,log2 ratio of Biotin-Ahx-Ub-VS probe labelling,USP22,-0.0389
same,log2 ratio of Biotin-Ahx-Ub-VS probe labelling,USP24,-1.3 (active)
same,log2 ratio of Biotin-Ahx-Ub-VS probe labelling,USP25,-0.839
same,log2 ratio of Biotin-Ahx-Ub-VS probe labelling,USP28,-0.742
